Results taken from PubChem BioAssay AID1159580 (chemical genetic matrix, 2015).
In all, about 5,500 compounds went through this assay and about 2,000 (36%) were called active. Not shown: some 18% with an inconclusive outcome. Rule as the data show it: active = normalized growth mostly below about 0.91 (no sharp cut-off); inconclusive = no clear call, values can overlap the other calls; inactive = mostly above about 0.92. Some of the results follow.

Assay: chemical genetic growth profiling, strain panel (AID 1159580);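 also: tested at 20 µM; growth read once vehicle control cultures reached saturation at 30 °C; 1 = growth at the plate median or of vehicle wells; lower values mean less growth of the strain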
Conditions: growth OD

Measured: normalized growth

CN1CCC[C@H]1c1cccnc1
inactive: S. cerevisiae deletion strains, locus YJR075W, strain HOC1, stronger effect = lower value 0.999 | S. cerevisiae deletion strains, locus YKL009W, strain mrt4, stronger effect = lower value 0.975 | S. cerevisiae deletion strains, locus YKL068W, stronger effect = lower value 0.983 | S. cerevisiae deletion strains, locus YKL085W, strain MDH1 (second series), stronger effect = lower value 0.984 | S. cerevisiae deletion strains, locus YKL085W, strain MDH1, stronger effect = lower value 0.984 | S. cerevisiae deletion strains, locus YKL160W, strain elf1, stronger effect = lower value 1.01 | S. cerevisiae deletion strains, locus YKL190W, strain CNB1, stronger effect = lower value 1 | S. cerevisiae deletion strains, locus YKR001C, strain vps1, stronger effect = lower value 0.986 | S. cerevisiae deletion strains, locus YKR026C, strain gcn3, stronger effect = lower value 1.04 | S. cerevisiae deletion strains, locus YKR091W, strain srl3, stronger effect = lower value 1.02 | S. cerevisiae deletion strains, locus YLL001W, strain dnm1, stronger effect = lower value 1.05 | S. cerevisiae deletion strains, locus YLL026W, stronger effect = lower value 1.02 | S. cerevisiae deletion strains, locus YLL041C, strain sdh2, stronger effect = lower value 1.02 | S. cerevisiae deletion strains, locus YLR027C, strain aat2, stronger effect = lower value 1.01 | S. cerevisiae deletion strains, locus YLR039C, strain RIC1, stronger effect = lower value 0.981 | S. cerevisiae deletion strains, locus YLR058C, strain SHM2, stronger effect = lower value 0.987 | S. cerevisiae deletion strains, locus YLR102C, strain apc9, stronger effect = lower value 0.995 | S. cerevisiae deletion strains, locus YLR113W, strain HOG1, stronger effect = lower value 0.921 | S. cerevisiae deletion strains, locus YLR221C, strain rsa3, stronger effect = lower value 1.04 | S. cerevisiae deletion strains, locus YLR258W, strain gsy2, stronger effect = lower value 1.02 | S. cerevisiae deletion strains, locus YLR262C, strain YPT6 (second series), stronger effect = lower value 1.04 | S. cerevisiae deletion strains, locus YLR262C, strain YPT6, stronger effect = lower value 1.01 | S. cerevisiae deletion strains, locus YLR268W, strain sec22, stronger effect = lower value 1 | S. cerevisiae deletion strains, locus YLR320W, strain mms22, stronger effect = lower value 1.03 | S. cerevisiae deletion strains, locus YLR330W, strain CHS5, stronger effect = lower value 0.987 | S. cerevisiae deletion strains, locus YLR342W, strain FKS1 (second series), stronger effect = lower value 0.976 | S. cerevisiae deletion strains, locus YLR342W, strain FKS1, stronger effect = lower value 1.02 | S. cerevisiae deletion strains, locus YLR357W, strain rsc2, stronger effect = lower value 1.04 | S. cerevisiae deletion strains, locus YLR370C, strain arc18, stronger effect = lower value 1.03 | S. cerevisiae deletion strains, locus YLR371W, strain rom2, stronger effect = lower value 0.99 | S. cerevisiae deletion strains, locus YLR384C, strain iki3, stronger effect = lower value 1.04 | S. cerevisiae deletion strains, locus YLR418C, strain cdc73, stronger effect = lower value 1.02 | S. cerevisiae deletion strains, locus YML016C, strain PPZ1, stronger effect = lower value 0.99 | S. cerevisiae deletion strains, locus YML032C, strain rad52, stronger effect = lower value 0.999 | S. cerevisiae deletion strains, locus YML120C, strain ndi1, stronger effect = lower value 1.03 | S. cerevisiae deletion strains, locus YML124C, strain tub3, stronger effect = lower value 0.992 | S. cerevisiae deletion strains, locus YMR058W, strain fet3, stronger effect = lower value 1.03 | S. cerevisiae deletion strains, locus YMR078C, strain ctf18, stronger effect = lower value 0.979 | S. cerevisiae deletion strains, locus YMR125W, strain sto1, stronger effect = lower value 1.05 | S. cerevisiae deletion strains, locus YMR129W, stronger effect = lower value 1.04 | S. cerevisiae deletion strains, locus YMR205C, strain PFK2, stronger effect = lower value 1.03 | S. cerevisiae deletion strains, locus YMR223W, strain ubp8, stronger effect = lower value 0.978 | S. cerevisiae deletion strains, locus YMR231W, strain pep5, stronger effect = lower value 1.03 | S. cerevisiae deletion strains, locus YMR263W, strain SAP30, stronger effect = lower value 1.02 | S. cerevisiae deletion strains, locus YMR307W, strain GAS1, stronger effect = lower value 0.946 | S. cerevisiae deletion strains, locus YNL067W, strain RPL9B, stronger effect = lower value 1.02 | S. cerevisiae deletion strains, locus YNL071W, strain lat1, stronger effect = lower value 1.04 | S. cerevisiae deletion strains, locus YNL128W, strain TEP1, stronger effect = lower value 1.02 | S. cerevisiae deletion strains, locus YNL153C, strain GIM3, stronger effect = lower value 1.02 | S. cerevisiae deletion strains, locus YNL183C, strain NPR1, stronger effect = lower value 0.938 | S. cerevisiae deletion strains, locus YNL209W, strain ssb2, stronger effect = lower value 1.03 | S. cerevisiae deletion strains, locus YNL233W, strain BNI4, stronger effect = lower value 1.01 | S. cerevisiae deletion strains, locus YNL248C, strain rpa49, stronger effect = lower value 1.03 | S. cerevisiae deletion strains, locus YNL250W, strain rad50, stronger effect = lower value 0.988 | S. cerevisiae deletion strains, locus YNL271C, strain bni1, stronger effect = lower value 0.985 | S. cerevisiae deletion strains, locus YNL298W, strain CLA4, stronger effect = lower value 1 | S. cerevisiae deletion strains, locus YNL307C, strain MCK1, stronger effect = lower value 1 | S. cerevisiae deletion strains, locus YNL322C, strain KRE1 (second series), stronger effect = lower value 1.04 | S. cerevisiae deletion strains, locus YNL322C, strain KRE1, stronger effect = lower value 0.992 | S. cerevisiae deletion strains, locus YNR049C, strain mso1, stronger effect = lower value 1.02 | S. cerevisiae deletion strains, locus YNR052C, strain pop2, stronger effect = lower value 0.972 | S. cerevisiae deletion strains, locus YOL006C, strain TOP1, stronger effect = lower value 0.988 | S. cerevisiae deletion strains, locus YOL012C, strain htz1 1.12 | S. cerevisiae deletion strains, locus YOL147C, strain pex11, stronger effect = lower value 0.996 | S. cerevisiae deletion strains, locus YOR001W, strain rrp6, stronger effect = lower value 1.02 | S. cerevisiae deletion strains, locus YOR061W, strain CKA2, stronger effect = lower value 0.999 | S. cerevisiae deletion strains, locus YOR069W, strain VPS5, stronger effect = lower value 0.988 | S. cerevisiae deletion strains, locus YOR070C, strain gyp1, stronger effect = lower value 1.02 | S. cerevisiae deletion strains, locus YOR080W, strain dia2, stronger effect = lower value 1.03 | S. cerevisiae deletion strains, locus YOR083W, strain WHI5, stronger effect = lower value 1.02 | S. cerevisiae deletion strains, locus YOR106W, strain vam3, stronger effect = lower value 1.07 | S. cerevisiae deletion strains, locus YOR136W, strain idh2, stronger effect = lower value 0.988 | S. cerevisiae deletion strains, locus YOR144C, strain elg1, stronger effect = lower value 0.993 | S. cerevisiae deletion strains, locus YOR184W, strain ser1, stronger effect = lower value 0.959 | S. cerevisiae deletion strains, locus YOR231W, strain MKK1, stronger effect = lower value 0.952 | S. cerevisiae deletion strains, locus YOR265W, strain rbl2, stronger effect = lower value 1.03 | S. cerevisiae deletion strains, locus YOR270C, strain vph1, stronger effect = lower value 1.12 | S. cerevisiae deletion strains, locus YOR290C, strain snf2, stronger effect = lower value 1.02 | S. cerevisiae deletion strains, locus YOR316C, strain cot1, stronger effect = lower value 0.989 | S. cerevisiae deletion strains, locus YPL051W, strain arl3, stronger effect = lower value 1.01 | S. cerevisiae deletion strains, locus YPL055C, strain LGE1, stronger effect = lower value 1.04 | S. cerevisiae deletion strains, locus YPL078C, strain atp4, stronger effect = lower value 1.03 | S. cerevisiae deletion strains, locus YPL106C, strain sse1, stronger effect = lower value 1 | S. cerevisiae deletion strains, locus YPL240C, strain hsp82, stronger effect = lower value 1.03 | S. cerevisiae deletion strains, locus YPL241C, strain CIN2, stronger effect = lower value 0.996 | S. cerevisiae deletion strains, locus YPL256C, strain CLN2, stronger effect = lower value 0.943 | S. cerevisiae deletion strains, locus YPR119W, strain clb2, stronger effect = lower value 1 | S. cerevisiae deletion strains, locus YPR141C, strain kar3, stronger effect = lower value 0.968 | S. cerevisiae deletion strains, locus YPR163C, strain tif3, stronger effect = lower value 0.999 | S. cerevisiae deletion strains, locus YPR167C, strain met16, stronger effect = lower value 0.99 | S. cerevisiae deletion strains, strain wtn01, stronger effect = lower value 0.998 | S. cerevisiae strains, strain wild type, stronger effect = lower value 0.999
